Screening data as filed in PubChem.
Hits are enriched below; roughly 4.3% of the tested compounds scored in any of these assays.
MITF act – MITF TRPM1 promoter activation in melanoma cells; SK-MEL-5 TRPM1-promoter luciferase, 24 h; % of positive control, neutral wells = 0; 300,000 tested, 0.75% active; activation, % at 12.5 µM; AID 588334;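 active means mean activation of at least 80% with every replicate also reaching 80%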
HSF1 inh – HSF1 inhibition | 300,000 tested, 0.77% active | NIH3T3-HGL HSE-luciferase, MG132-induced, luminescence 8 h; stronger effect = lower value | activity change, negative = inhibition, % at 7.5 µM (by protocol);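 active means more than half of replicate wells show activity change below -50%, luminescence cut by over half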;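 further: luciferase reports HSF-1 transcriptional activity via heat shock element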
SMARCA2 act – activators of SMARCA2 function; MG213 cells, MMTV-luciferase reporter, dexamethasone, overnight; activation, % at 9.1 µM; 370,000 tested, 1% active; AID 652017; in the data active means activation above about 7.8%
Wnt bcat act – activators of Wnt/beta-catenin signaling. Wnt/beta-catenin reporter cell assay, activator, plate reader. activation, % at 9.35 µM. 300,000 tested, 1.2% active. AID 743398; in the data active means activation above about 30%, passing the limit was not always enough
esBAF inh – blocks esBAF chromatin remodeling in mouse ES cells; Bmi1-luciferase knock-in reporter, 24 h; 100% = twice the neutral-well signal; reporter increase, % at 12.5 µM; 350,000 tested, 2% active; AID 602393; in the data active means activation above about 40%;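 further: a rise in the Bmi1 reporter signal indicates esBAF inhibition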
HSF-1 act – increases HSF-1 driven luciferase reporter signal; NIH3T3-HGL HSF-1 luciferase reporter, MG132, 8 h; 100% = twice DMSO control signal; activation, % at 9 µM; 300,000 tested, 1.7% active; AID 504408;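 active means mean replicate activation of at least 50% with a set share of replicates each reaching 50%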
Hits are given with their value; . = inactive; ? = inconclusive; / = not tested or not shown.

SMILES	MITF act	HSF1 inh	SMARCA2 act	Wnt bcat act	esBAF inh	HSF-1 act
O=C(C1CCCC1)N1C[C@H]2[C@@H](c3ccccc31)[C@@H](CO)N2C(=O)Cc1ccccn1	/	/	/	/	.	/
COc1ccc(C(=O)Nc2cc(Cl)ccc2OC(=O)c2ccc(OC)cc2)cc1	.	.	/	/	69.2	.
CCC(C)NC(=O)c1csc2c1CCCCC2 (stereo not given)	/	.	.	.	.	67
Cc1onc(-c2ccccc2)c1NC(=O)N(CCC#N)Cc1ccccc1	/	.	.	.	/	58
CC1CN(Cc2csc(-c3ccc(Cl)cc3)n2)CC(C)O1 (stereo not given)	.	.	.	.	47	.
COc1ccc2c(ccc[n+]2CC(=O)c2ccccc2)c1	.	.	.	.	.	.
Cc1ccc(N2CC(C(=O)Nc3nc4ccc(S(C)(=O)=O)cc4s3)CC2=O)cc1 (stereo not given)	.	-80	.	.	.	.
COC(=O)c1cccc(-n2c(C)cc(/C=C3\SC(=O)NC3=O)c2C)c1	/	/	.	.	45	/
O=C(Nc1ccccc1Cl)c1csc(-c2cccnc2)n1	.	.	.	.	59	.
O=C(Nc1ccc(Cl)cc1F)c1cccc2ccccc12	/	.	.	.	46.9	.
O=C(Oc1ccc2c(c1)OCO2)c1ccc(F)cc1Cl	.	.	.	.	.	63
COc1cc(/C=C(\C#N)c2nc3ccccc3[nH]2)ccc1Oc1ccc([N+](=O)[O-])cn1	.	.	.	/	.	62
COc1ccc(CCNC(=O)[C@H](CC(C)C)NC(=O)N2CCn3c2nc2ccccc23)cc1OC	.	.	.	.	.	56
CN(C)CCCN(C(=O)/C=C/c1cccs1)c1nc2ccc(F)cc2s1	.	/	.	?	.	/
COc1ccccc1OCC(=O)N/N=C1\CCCCc2ccccc21	.	.	.	.	.	.
C[C@H](CO)N1C[C@H](C)[C@H](CN(C)C(=O)C2CC2)Oc2cc(C3=CCCCC3)ccc2S1(=O)=O	/	/	/	/	.	/
C/C(CC(=O)Nc1ccc(N(C)C)cc1)=N\NC(=O)c1ccc(Cl)cc1	.	.	.	.	.	83
O=C(NCCc1c[nH]c2ccccc12)c1ccc(F)cc1F	.	.	.	.	57	.
COc1cccc(-c2nc3ccc([N+](=O)[O-])cc3o2)c1	.	.	.	.	/	.
Fc1ccc(-c2cc(-c3cccs3)cc(-c3ccccc3)n2)cc1	.	.	.	.	.	/
COc1cc(C(c2c(C)[nH][nH]c2=O)c2c(C)[nH][nH]c2=O)ccc1OCc1ccc([N+](=O)[O-])cc1	.	.	.	/	.	205
CC(C)CC#Cc1ccc2c(c1)O[C@@H](CN(C)C(=O)Nc1ccccc1)[C@H](C)CN([C@H](C)CO)S2(=O)=O	/	/	/	/	.	/
CO[C@@H]1CN(C)C(=O)c2cc(NS(=O)(=O)CC(F)(F)F)ccc2OC[C@H](C)N(C(=O)c2ccc3c(c2)OCO3)C[C@@H]1C	/	/	/	/	.	/
O=C(C[C@H]1CC[C@H](NC(=O)Nc2cc(F)ccc2F)[C@H](CO)O1)Nc1ccccc1	/	/	/	/	.	/
C=CCN1C(=O)C(Cc2ccc(Br)cc2)S/C1=N\N=C\c1ccco1 (stereo not given)	.	.	.	.	.	.
SMILES	MITF act	HSF1 inh	SMARCA2 act	Wnt bcat act	esBAF inh	HSF-1 act
CCCC(=O)Nc1ccc2c(c1)C(=O)N(C)[C@@H]1CC[C@H](CC(=O)NCC(F)(F)F)O[C@@H]1CO2	/	/	/	/	.	/
Nc1nc(=O)c2ccccc2s1	.	/	.	.	/	/
OCc1nc2ccccc2n1CCOc1ccccc1	/	.	.	.	/	.
COc1ccc(/C=C(\NC(=O)c2ccccc2)C(=O)N/N=C/c2sccc2C)cc1	.	.	.	.	/	96.9
Cc1ccc(-n2cnc3sc(C)c(C)c3c2=O)cc1	.	.	.	.	/	59
O=C(c1ccco1)N1CCN(c2ccc(Cl)cc2)CC1	93	.	.	.	48	70
Oc1ccc(Nc2ccnc3cc(Cl)ccc23)cc1	.	.	.	.	.	.
CN(C)c1ccc(/C=C/C=N/Nc2nc(N3CCOCC3)nc(N3CCOCC3)n2)cc1	.	.	.	.	.	79
Cc1ccc2[nH]c(=O)c(CN(C(=O)c3cccc([N+](=O)[O-])c3)C(C)C)cc2c1	.	-57	.	.	/	.
O=C(NCC[C@H]1CC[C@H](NS(=O)(=O)c2cccc(F)c2)[C@H](CO)O1)C1CCC1	/	/	/	/	.	/
O=C(Nc1cccnc1)c1cc(-c2ccccc2)on1	.	.	.	.	.	.
COC(=O)C(Cc1c[nH]c2ccccc12)NC(=O)c1cncc(Br)c1 (stereo not given)	.	.	.	.	.	.
O=C(Nc1ccn(-c2ccccc2)n1)c1ccccc1Br	.	/	.	?	69.4	/
CCCOc1ccc(-c2nc(N3CCN(C)CC3)c3ccccc3n2)cc1	125	.	.	46	.	.
Cc1nc([N+](=O)[O-])c(Br)n1CC(=O)c1ccc2ccccc2c1	/	.	.	/	.	159.1
CCOC(=O)N1CCN(C(=O)c2cccc(S(=O)(=O)Nc3ccc(F)cc3)c2)CC1	.	/	.	39	/	/
COc1cccc(NC(=O)N[C@@H]2C=C[C@H](CC(=O)Nc3ccc(-c4ccccc4)cc3)O[C@H]2CO)c1	/	/	/	/	.	/
CCOC(=O)c1c(C)[nH]c(C=Nc2ccccc2)c1O	/	.	/	/	/	.
O=C(Nc1ccc(Cl)cc1)c1ccco1	.	.	.	45	.	.
COc1cccc(/C=N/Nc2c(Cl)cncc2Cl)c1O	113	.	.	.	?	.
Cc1ccc(-n2nc(CN3CCOCC3)c(-c3ccccc3)c2N)cc1Cl	.	.	.	/	.	.
COc1ccc(CCn2c(-c3ccc(C(C)(C)C)cc3)n[nH]c2=S)cc1OC	.	/	7.9	.	/	/
O=C(Cc1ccccc1F)Nc1cc(S(=O)(=O)N2CCOCC2)ccc1N1CCOCC1	.	/	.	.	.	/
O=C(c1ccccn1)N1C[C@H]2[C@@H](c3ccccc31)[C@@H](CO)N2C(=O)C1CCCC1	/	/	/	/	.	/
CCOC(=O)c1[nH]c(C)c(C(=O)Nc2ccc(F)cc2)c1C	/	.	.	.	.	57
CCCCNC(=O)C1CC(c2cccc([N+](=O)[O-])c2)=NO1 (stereo not given)	89	.	.	38	90	.
Cc1cccc(NC(=O)c2nc[nH]c2C(=O)Nc2cccc(C)c2)c1	.	.	.	.	/	53
